The whole screen tested about 190,000 compounds, of which about 1,300 (0.68%) were called active. Cut-off read from the data, not from the text of the source: active = inhibition above about 50%; inactive = the rest. The full list was thinned out, with actives kept by preference.
These molecules were tested against Mannose-6-phosphate isomerase (Homo sapiens) (UniProt P34949) (assay: MPI inhibition at elevated mannose 6-phosphate – biochemical, fluorescence intensity, high mannose 6-phosphate, primary screen (AID 1220)). Details: recombinant PMI enzyme, coupled fluorescence intensity; at 20 µM; active compounds read high.
Chain of Mannose-6-phosphate isomerase (Homo sapiens) (P34949 whole entry, looked up): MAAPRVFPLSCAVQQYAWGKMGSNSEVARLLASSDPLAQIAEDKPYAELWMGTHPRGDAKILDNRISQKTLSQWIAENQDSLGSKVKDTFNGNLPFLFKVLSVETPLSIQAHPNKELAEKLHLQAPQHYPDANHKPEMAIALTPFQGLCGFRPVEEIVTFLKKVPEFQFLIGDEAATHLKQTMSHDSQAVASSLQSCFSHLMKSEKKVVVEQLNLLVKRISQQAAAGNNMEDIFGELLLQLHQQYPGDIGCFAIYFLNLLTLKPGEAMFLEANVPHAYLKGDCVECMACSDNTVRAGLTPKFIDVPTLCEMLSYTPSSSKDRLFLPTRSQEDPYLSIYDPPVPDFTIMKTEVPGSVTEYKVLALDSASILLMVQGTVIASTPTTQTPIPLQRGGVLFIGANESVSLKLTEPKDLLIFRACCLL
`CC(=O)c1cccc(N(C(=O)CNC(=O)c2ccco2)C(C(=O)NCc2ccco2)c2ccccc2)c1` (stereo unspecified) was tested, and the inhibition was -1.4% (inactive). `O=C(CNc1ccccc1)NNC1=NCCC1` was tested, and the inhibition was 14.8% (inactive). `CCCC(=O)OCCNc1cc(Sc2nc3ccccc3[nH]2)c2nonc2c1[N+](=O)[O-]` was tested, and the inhibition was 33% (inactive). `Cc1cc(-n2c(C)cc(C(=O)COc3ccccc3[N+](=O)[O-])c2C)no1` was tested, and the inhibition was 9.1% (inactive). For `COc1ccc2c(c1)C1=NN(/C(C)=C/C(C)=O)C(c3cccc(F)c3)C1CC2` (stereo unspecified), the inhibition was 44.9% (inactive). In the case of `COc1ccccc1N=Cc1c(C)[nH]n(-c2ccc(C)cc2C)c1=O`, the inhibition is reported as 11.1% (inactive). In the case of `CN(C)S(=O)(=O)c1cccc(-c2cn3ccccc3n2)c1`, the inhibition is reported as -10.7% (inactive). For `CCOC(=O)Cc1csc(SCC(=O)NC2CCCC(C)C2C)n1` (stereo unspecified), the inhibition was -3.7% (inactive). For `Cc1nc2nc(SCC(=O)N3CCOCC3)nn2c(C)c1Cc1c(F)cccc1Cl`, the inhibition was 18.6% (inactive). `CCOCCCNC(=S)Nc1ccc2nc(N3CCCC3)cc(C)c2c1` was tested, and the inhibition was 50.2% (active). In the case of `Nc1ccc2c(c1)C/C(=C/c1ccco1)C2=O`, the inhibition is reported as -39.6% (inactive). In the case of `Cc1onc(-c2c(F)cccc2Cl)c1C(=O)NCCO`, the inhibition is reported as -4% (inactive). With `CCC(C)c1ccc(NC(=S)NCCn2cc(Br)cn2)cc1` (stereo unspecified) the inhibition was 14.5% (inactive). For `CCn1nc(C)c(C(=O)Nc2cc(Oc3ccc(Cl)cc3)cc([N+](=O)[O-])c2)c1C`, the inhibition was 4.3% (inactive). In the case of `Cc1ccc(SCCNC(=O)CN(c2ccc3c(c2)OCO3)S(C)(=O)=O)cc1`, the inhibition is reported as 13.2% (inactive). For `CCCC12CN3CCN(CC(C3)/C1=N\NC(=O)c1ccccc1Cl)C2`, the inhibition was -11.2% (inactive). `COCCCNC(=O)Cn1cnc2sc(C)c(S(=O)(=O)N3CCN(c4ncccn4)CC3)c2c1=O` was tested, and the inhibition was 9.4% (inactive). In the case of `CC(C)c1cccc(C(C)C)c1NC(=O)COC(=O)c1ccc(OCC(=O)Nc2cccc(C(F)(F)F)c2)cc1`, the inhibition is reported as 10.7% (inactive). `Cc1oc(/N=C/c2ccccc2O)c(C#N)c1C` was tested, and the inhibition was -16.8% (inactive). For `O=[N+]([O-])c1ccc2c(c1Nc1ccccc1)=NC1(CCCCC1)N=2`, the inhibition was 58.9% (active). In the case of `Cc1[nH]c2c(C)cccc2c1CCNC(=O)c1ccc2c(c1[N+](=O)[O-])C(=O)c1ccccc1C2=O`, the inhibition is reported as 55.5% (active). With `O=C1CCCC2=C1C(c1cccc(O)c1)c1c(ccc3ncccc13)N2` (stereo unspecified) the inhibition was 35.4% (inactive). In the case of `Oc1ccccc1N=Cc1sc2ccccc2c1Cl`, the inhibition is reported as 56.6% (active). With `O=C(CNc1cccc2ccccc12)N/N=C/c1cccc(Oc2ccccc2)c1` the inhibition was 51.8% (active). For `Cc1ccc(S(=O)(=O)NCC(=O)NCC(=O)OCC(=O)N2CC(=O)Nc3ccccc32)cc1C`, the inhibition was 13.9% (inactive). `Cc1ccccc1NC(=S)N1CCOCC1` was tested, and the inhibition was -2.1% (inactive).

From PubChem BioAssay AID1220 (Sanford-Burnham Center for Chemical Genomics, 2008)
